Source: PubChem BioAssay AID1645875 (National Center for Advancing Translational Sciences (NCATS), 2021)
Several values for one entry are separate records, joined by “and”; a condition that tells them apart may be missing. Identical values can stand only once. Inconclusive results are not listed. Activity calls are given as the source filed them. The call rests on the fitted dose curve; in most records, active means well fitted inhibition curve with a large enough effect; inconclusive means small, poorly fitted or top-dose-only effect; inactive means no such curve, though single readings can be large or run the other way. Where a SMILES comes first, the peptide text is derived from it. The star is where a group is joined. AFC = O=c1cc(C(F)(F)F)c2ccc(N*)cc2o1

These compounds were tested against N-terminal Xaa-Pro-Lys N-methyltransferase 1 (Homo sapiens) (UniProt Q9BV86) (assay: Orthogonal qHTS for Inhibitors of N-terminal methyltransferase 1 (NTMT1): ThioGlo Assay). Settings: NTMT1 SAHH-coupled ThioGlo fluorescence, 30 min; series mostly up to 84.5 µM.
N-terminal Xaa-Pro-Lys N-methyltransferase 1 (Homo sapiens), sequence (Q9BV86 whole entry, looked up): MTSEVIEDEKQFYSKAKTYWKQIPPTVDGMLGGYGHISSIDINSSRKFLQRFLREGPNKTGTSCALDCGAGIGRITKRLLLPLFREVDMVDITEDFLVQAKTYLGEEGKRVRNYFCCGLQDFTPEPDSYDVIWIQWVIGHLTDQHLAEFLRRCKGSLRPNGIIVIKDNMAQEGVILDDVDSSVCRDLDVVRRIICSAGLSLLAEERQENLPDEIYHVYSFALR
Outline: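 125 nM NTMT1 pre-incubated 1 min at room temperature with titrated compounds, then 100 uM SAM, 10 uM SAHH and 15 uM ThioGlo3 (final) added. Fluorescence (ex 340/em 450 nm) read before and after 30 min in the dark, normalized to the initial background.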
With NCC(O)C1CCCCCCC1 (stereo not given) the Potency was “inactive”.
In the case of Oc1cc2c(c(Cl)c1O)CCNCC2c1ccccc1 (stereo not given), the Potency is reported as 30.8 µM (active).
COc1cc2nc(N(C)C)nc(NC3CCN(C)CC3)c2cc1OC was tested, and the Potency was “inactive”.
With CC(=O)N[C@@H](CC(C)C)C(=O)N[C@@H](CCC(=O)O)C(=O)N[C@@H](CCC(=O)O)C(=O)N[C@@H](CC(=O)O)C(=O)Nc1ccc2c(C(F)(F)F)cc(=O)oc2c1 (Ac-LEED-{AFC}) the Potency was 44.1 µM (active).
COc1cc(N2CCC(O)CC2)ccc1Nc1nc(Nc2ccccc2S(=O)(=O)C(C)C)c2[nH]cnc2n1 was tested, and the Potency was 19.7 µM (active).
Cc1cc2c(c(=O)[nH]1)OC(C(O)CC(C)C)O2 (stereo not given) was tested, and the Potency was 19.7 µM (active).
For N.N.N.N.N.N.N.N.N.N.N.N.N.N.O.O.[Ru+4].[Ru+5].[Ru+5], the Potency was 34.5 µM (active).
With Cc1cccc(C)c1OCC(N)C(C)C (stereo not given) the Potency was 1.54 µM (active).
In the case of CC/C(=C(\c1ccccc1)c1ccc(OCCN(C)C)cc1)c1ccccc1, the Potency is reported as “inactive”.
Cc1cc2c(C(C)C)c(O)c(O)c(C=O)c2c(O)c1-c1c(C)cc2c(C(C)C)c(O)c(O)c(C=O)c2c1O was tested, and the Potency was 38.8 µM (active).
For Cc1[nH]c(/C=C2\C(=O)Nc3cc(-c4ccccc4)ccc32)c(C)c1CCC(=O)O, the Potency was 9.87 µM (active).
For O=C1NC(=O)/C(=C/c2ccc(-c3ccc(F)cc3O)o2)S1, the Potency was 30.8 µM (active).
For COc1cc2c(NC3CCN(C(C)C)CC3)nc(N3CCCCC3)nc2cc1OCCCN1CCCCC1, the Potency was “inactive”.
With COc1c(C)c(C(=O)c2ccc(N)c(C(=O)O)c2)n2ccccc12 the Potency was 1.97 µM (active) and 1.75 µM (active).
In the case of COc1ccnc(NC(=S)N2CCN(c3cccc(Cl)c3Cl)CC2)c1, the Potency is reported as 3.88 µM (active).
For COc1cc2c(NC3CCN(C(C)C)CC3)nc(N3CCCN(c4ccccc4)CC3)nc2cc1OCCCN1CCCC1, the Potency was 55.5 µM (active).
With Clc1ccc(Nc2nnc(Cc3ccncc3)c3ccccc23)cc1 the Potency was 62.2 µM (active).
With O=C(O)c1ccnc2cc(-c3nc4ccccc4n3CCN3CCCCC3)sc12 the Potency was 55.5 µM (active).
In the case of C=Cc1c(C)c2cc3[nH]c(cc4nc(cc5nc(cc1[nH]2)C(C)=C5CCC(=O)O)C(CCC(=O)O)=C4C)c(C)c3C=C, the Potency is reported as 15.4 µM (active).
In the case of Cc1cc(C)nc(NC(=S)N2CCN(c3cccc(S(C)(=O)=O)c3)CC2)c1, the Potency is reported as 12.3 µM (active).
For CC(C)c1cc2c(c(O)c1O)[C@@]13CCCC(C)(C)[C@@H]1[C@H](OC3=O)C2=O, the Potency was 9.67 µM (active).
In the case of CC[N+](CC)(CC)CCOc1cccc(OCC[N+](CC)(CC)CC)c1OCC[N+](CC)(CC)CC, the Potency is reported as 0.614 µM (active).
For COc1c/c(=C2\C=c3ccccc3=N2)[nH]/c1=C/c1[nH]c(C)cc1C, the Potency was 24.8 µM (active).
In the case of C#Cc1cccc(Nc2ncnc3cc(OC)c(OCCCCCCC(=O)NO)cc23)c1, the Potency is reported as 22.1 µM (active).
COc1cc2c(NC3CCN(C4CCCCC4)CC3)nc(N3CCCN(C)CC3)nc2cc1OCCOCCN(C)C was tested, and the Potency was 43.5 µM (active).
C[C@]12C[C@H](O)[C@H]3[C@@H](CCC4=CC(=O)CC[C@@]43C)[C@@H]1CC[C@@H]2C(=O)CO was tested, and the Potency was “inactive”.
For O=C(Nc1ccccc1)c1ccc(Nc2nnc(-c3ccc(O)cc3)c3ccccc23)cc1, the Potency was 27.8 µM (active).
For CC[C@@H](c1ccc(F)c(F)c1)n1c(C(=O)OC)c(-c2ccno2)[nH]c1=S, the Potency was 6.98 µM (active).
With Cc1cccc(NC(=O)c2c(NC(=O)c3ccccc3)sc3c2CCCC3)c1 the Potency was “inactive”.
In the case of OCCn1cc(-c2cnc3nnn(Cc4ccc5ncccc5c4)c3n2)cn1, the Potency is reported as 17.5 µM (active).
